Reference: PubChem BioAssay (NCI)
About 83,000 compounds went through this panel and 20% of them were active in at least one assay; those are over-represented in the sample as a whole.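 48-hour exposure, single concentration, 96-well plates; percent growth endpoint where 0 means no net growth. Active: below 10.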 Activity calls are given as the source filed them.

How the values were obtained:
Test in all cases: NCI-60 one-dose screen, 48 h (100 = growth as untreated, 0 = no growth, -100 = all killed)
Conditions in all cases: 10 µM unless noted
[1] = test system: SR leukemia
[2] = test system: RPMI-8226 leukemia
[3] = test system: OVCAR-8 ovarian
[4] = test system: OVCAR-5 ovarian
[5] = test system: OVCAR-4 ovarian
[6] = test system: SK-OV-3 ovarian
[7] = test system: IGROV1 ovarian
[8] = test system: OVCAR-3 ovarian
[9] = test system: HS 578T breast
[10] = test system: NCI/ADR-RES ovarian

Measured: growth

CCN1CCC2(CC1)NC(=O)c1c(c3ccc(Cl)c(Cl)c3n1C)C2C#N (stereo not given)
inactive: [1] 26.5% | [2] 16.6% | [3] 76.9% | [4] 74.3% | [5] 63.8% | [6] 87.6% | [7] 55.8% | [8] 56.2% | [9] 53.8% | [10] 63.4%

O=C1Nc2c(ccc(Cl)c2Cl)/C1=C\c1cc(C(F)(F)F)cc(C(F)(F)F)c1
active: [1] -41.1% | [4] -28.8% | [5] 9.67% | [7] 3.13% | [8] -34.2% | [9] -37.6% | [10] 8.35%
inactive: [2] 25.6% | [3] 27.1% | [6] 59.9%

C=C1C(=O)O[C@H]2[C@H]1CC/C(C=Nc1ccc(C(F)(F)F)cc1N)=C\CC[C@@]1(C)O[C@@H]21
inactive: [4] 31.5% | [5] 23.3% | [6] 65.4% | [7] 27.7% | [10] 23.4%
active: [1] -2.49% | [2] -17% | [3] 3.29% | [8] -11.1% | [9] 7.74%

CC(O)CN(CC(C)O)c1ccc2c(c1)Cc1cc([N+](=O)[O-])ccc1-2 (stereo not given)
inactive: [1] 62.5% | [2] 104% | [3] 118% | [4] 86.2% | [5] 112% | [6] 108% | [7] 55.6% | [8] 91.7% | [9] 95.8% | [10] 92.9%

CCNC(=O)Oc1ccc(/C(=C(\C)c2ccc(Cl)cc2)c2ccc(OCCN(CC)CC)cc2)cc1
active: [1] -26.8% | [2] -11.4%
inactive: [3] 64.8% | [4] 85.9% | [5] 40.5% | [6] 61.5% | [7] 49.2% | [8] 53.9% | [9] 47.1% | [10] 57.3%

Clc1ccc2c(NCCCNc3nc(-n4ccnc4)nc4ccccc34)ccnc2c1
inactive: [1] 58.4% | [2] 69.3% | [3] 86.2% | [4] 96.3% | [5] 75% | [6] 94.5% | [7] 79.1% | [8] 90.2% | [9] 84.6% | [10] 101%

Cc1[nH]c(-c2cc(N)ccc2Cl)c2c1C(=O)CCCC2
inactive: [1] 44.8% | [2] 12.7% | [3] 22.2% | [4] 49.3% | [5] 36.4% | [6] 11.7% | [7] 20.6% | [8] 30.4% | [10] 33%
active: [9] 7.36%

CC(=O)c1cc(C(=O)c2ccc3c(c2)Sc2ccccc2N3)n2ccccc12
inactive: [4] 68.2% | [5] 40.9% | [7] 15% | [9] 24.9% | [10] 22.1%
active: [1] 9.43% | [2] 5.63% | [3] 6.54% | [6] 9.84% | [8] -16.8%

Nc1ccc(-c2cc3c(NCc4ccccc4)ncnc3s2)cc1
inactive: [1] 81.5% | [2] 62.6% | [3] 94% | [4] 77% | [5] 60.6% | [6] 102% | [7] 49.9% | [8] 80% | [9] 86.5% | [10] 80.7%

COc1cc2c(cc1-c1c(C)noc1C)ncc1nc(C3CCOCC3)n([C@@H](C)COC(F)F)c12
inactive: [1] 28.5% | [2] 18.4% | [3] 45% | [4] 65.2% | [5] 46.4% | [7] 67% | [8] 42.3% | [10] 50.6%
active: [6] 2.74% | [9] 8.31%

CCN(CC)c1ccc(/C=N\NC(=O)/C=C/C=C/c2ccc3c(c2)OCO3)c(O)c1
active: [8] 4.95%
inactive: [1] 17.6% | [2] 53.6% | [3] 32.9% | [4] 60.9% | [5] 15.3% | [6] 39.5% | [7] 38.2% | [9] 68.1% | [10] 17.6%

C=C1C(=O)O[C@H]2[C@H]1CC/C(COC(=O)c1cc3cc(OC)ccc3[nH]1)=C\CC[C@@]1(C)O[C@@H]21
active: [1] -21.1% | [2] -20.3% | [3] -66.9% | [4] -58.6% | [5] -81.5% | [7] -77.1% | [8] -97.4% | [9] -3.89% | [10] -0.39%
inactive: [6] 50.6%

O=c1cc(CSc2nnc(SCc3cc(=O)oc4c3ccc3ccccc34)o2)c2ccc3ccccc3c2o1
inactive: [1] 91.7% | [2] 99.8% | [3] 94.1% | [4] 99.7% | [5] 111% | [6] 98.8% | [7] 94.9% | [8] 105% | [9] 94.2% | [10] 94.4%

CN(C)S(=O)(=O)c1cccc(-c2nc3sc4c(c3c(=O)[nH]2)CCCC4)c1
inactive: [2] 23.9% | [3] 13.4% | [4] 23.3% | [7] 32.1% | [8] 19.5% | [10] 29.5%
active: [1] -48.6% | [5] -56.4% | [6] 7.06% | [9] -4.53%

FC(F)(F)Oc1ccc2nc3nc4ccc[nH]c4cc3c2c1
inactive: [1] 43.9% | [2] 71.7% | [3] 69.9% | [4] 115% | [5] 31.5% | [6] 63.8% | [7] 74.6% | [8] 98.2% | [9] 56.7% | [10] 85.8%

Cc1cc(C)nc(SC2=C(Nc3ccc(O)cc3)C(=O)N(Cc3ccccc3)C2=O)n1
active: [9] -13.2% [40 µM]
inactive: [1] 73.6% [40 µM] | [2] 38.8% [40 µM] | [3] 111% [40 µM] | [4] 120% [40 µM] | [5] 85.6% [40 µM] | [6] 94.3% [40 µM] | [7] 81.4% [40 µM] | [8] 80.9% [40 µM] | [10] 69% [40 µM]

COc1ccc(C(=O)c2sc3nc4c(c(-c5cccnc5)c3c2N)CCCC4)cc1OC
active: [2] 4.67%
inactive: [1] 37.8% | [3] 85% | [4] 86.4% | [5] 74% | [6] 104% | [7] 117% | [8] 89.9% | [9] 65.8% | [10] 89.3%

Oc1cccc2ccc(N/N=C/c3cc(CN4CCOCC4)c(O)c4ncccc34)nc12
active: [1] 2.95% | [6] -14.9% | [10] 2.84%
inactive: [2] 16.2% | [3] 13% | [4] 28.3% | [5] 14.2% | [7] 18.7% | [8] 23.2% | [9] 36.3%

CCOc1cc2ncc(C#N)c(Nc3ccc(F)c(Cl)c3)c2cc1NC(=O)CC1CCSS1 (stereo not given)
active: [1] -27.8% | [2] -5.51% | [3] -41.7% | [4] -40.6% | [5] -69.4% | [6] -91.7% | [7] -45.9% | [8] -86.3% | [9] -17.4% | [10] -30.3%

COc1cc2c(cc1O)CC[C@@H]1[C@@H]2CC[C@]2(C)[C@@H](NCCN(C)C)CC[C@@H]12
active: [1] -67.2% | [2] -59.9% | [3] -79% | [4] -84% | [5] -63.3% | [6] -90% | [7] -74.8% | [8] -88.3% | [9] -56.9% | [10] -85.9%

CC(=O)NCC1c2c(n(C)c3c(Cl)c(Cl)ccc23)C(=O)NC1(C)C (stereo not given)
inactive: [1] 75.2% | [2] 100% | [3] 91.3% | [4] 88.7% | [5] 103% | [6] 116% | [7] 96.5% | [8] 107% | [9] 104% | [10] 88.1%

CN1CCN(c2nc(NCCCNc3ccnc4cc(Cl)ccc34)c3ccccc3n2)CC1
inactive: [3] 38.8% | [4] 84.8% | [5] 59.8% | [6] 66.6% | [7] 70.7% | [8] 75.8% | [9] 79.5% | [10] 96.3%
active: [1] -25.3% | [2] 8.13%

CCC#CC[C@H](O)C/C=C1/C(=O)C=C[C@@H]1C/C=C\CCCC(=O)OC
active: [1] -8.41% | [2] -13.6% | [3] 7.14%
inactive: [4] 32.4% | [5] 29.1% | [6] 35.5% | [7] 14% | [8] 12.5% | [9] 52.6% | [10] 14.4%

Oc1cccc(-c2nc(N3CCOCC3)c3c4c(sc3n2)CCCC4)c1
inactive: [1] 70.3% | [2] 61% | [3] 51.9% | [4] 82.7% | [5] 45.9% | [6] 30.6% | [8] 56.9% | [9] 10.2% | [10] 52.1%
active: [7] 3.92%

CC(C)CSc1nc(N)nc2c1ncn2C1OC(CO)C(O)C1O (stereo not given)
inactive: [1] 111% | [2] 103% | [3] 110% | [4] 93% | [5] 109% | [6] 103% | [7] 93.4% | [8] 116% | [9] 103% | [10] 103%

O=C(NCCN1CCOCC1)Nc1ccc(-c2cc3c(Nc4ccc(Oc5cccc(C(F)(F)F)c5)c(Cl)c4)ncnc3s2)cc1
active: [1] 4.83% | [2] -14.8% | [9] -3.09%
inactive: [3] 41.1% | [4] 36.2% | [5] 39.2% | [6] 24.5% | [7] 28.3% | [8] 41.1% | [10] 77.2%
